Reference: article PMC10812921, “Transcriptional Coactivator BOB1 (OBF1, OCA-B) Modulates the Specificity of DNA Recognition by the POU-Domain Factors OCT1 and OCT2 in a Monomeric Configuration”

Tests used:
POU1 (OCT1 POU domain) = POU1 (OCT1 POU domain) (human, UniProt P14859 260-458); assay: EMSA-SELEX-seq; no BOB1; 20 mM Tris-HCl pH 7.6, 140 mM NaCl, 10% glycerol, 0.5 mM EDTA, 0.05% Triton X-100, 0.1 mg/mL BSA, 0.1 mg/mL poly(dI-dC), 5 mM DTT, room temperature, 20 min; high values mean tight binding; settings: protein: recombinant; dsDNA, one strand shown
Procedure, shortened: (§1)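 Binding preference is reported as the percentage of sequenced 8-mers that match a motif pattern. Tagged POU-domain proteins were made in E. coli BL21, purified under denaturing conditions and renatured. A 30 ng portion was combined with 300 ng of a PCR-amplified double-stranded random 35-nt library, with or without 28 ng coactivator protein, in 20 μL Tris–HCl pH 7.6 binding buffer for 20 min at RT. Complex bands were excised from native 6% PAGE, eluted and PCR-amplified over four rounds before Illumina sequencing.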

POU2 (OCT2 POU domain) = target: T1, POU2 (OCT2 POU domain) (human, UniProt P09086 175-386); assay: as above; settings: protein: recombinant; dsDNA, one strand shown
T1 sequence: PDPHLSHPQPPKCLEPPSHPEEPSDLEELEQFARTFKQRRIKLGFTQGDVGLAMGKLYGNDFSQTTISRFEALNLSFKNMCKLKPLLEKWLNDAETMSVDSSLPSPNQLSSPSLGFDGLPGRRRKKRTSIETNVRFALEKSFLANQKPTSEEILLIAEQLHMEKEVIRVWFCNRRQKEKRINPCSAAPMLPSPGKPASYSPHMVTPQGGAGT
Procedure, shortened: as §1

[1] = target: POU1 (OCT1 POU domain);BOB1 (OBF1, OCA-B) (human;human, UniProt P14859;Q16633 260-458;1-256, |); assay: EMSA-SELEX-seq; with BOB1 (ternary complex band); 20 mM Tris-HCl pH 7.6, 140 mM NaCl, 10% glycerol, 0.5 mM EDTA, 0.05% Triton X-100, 0.1 mg/mL BSA, 0.1 mg/mL poly(dI-dC), 5 mM DTT, room temperature, 20 min; high values mean tight binding; settings: protein: recombinant;recombinant; copies: 1;1; dsDNA, one strand shown
Procedure, shortened: as §1

[2] = target: T2, POU2 (OCT2 POU domain);BOB1 (OBF1, OCA-B) (human;human, UniProt P09086;Q16633 175-386;1-256, |); assay: as above; settings: protein: recombinant;recombinant; copies: 1;1; dsDNA, one strand shown
T2 sequence 1: T1 sequence
T2 sequence 2: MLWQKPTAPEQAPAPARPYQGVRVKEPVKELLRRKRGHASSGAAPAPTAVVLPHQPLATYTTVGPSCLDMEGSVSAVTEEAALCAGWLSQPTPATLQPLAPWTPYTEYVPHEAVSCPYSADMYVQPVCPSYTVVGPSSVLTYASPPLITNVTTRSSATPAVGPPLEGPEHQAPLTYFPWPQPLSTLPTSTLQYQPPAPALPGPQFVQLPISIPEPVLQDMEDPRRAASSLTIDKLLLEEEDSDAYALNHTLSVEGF
Procedure, shortened: as §1

Sequence of POU1 (OCT1 POU domain) (P14859 260-458): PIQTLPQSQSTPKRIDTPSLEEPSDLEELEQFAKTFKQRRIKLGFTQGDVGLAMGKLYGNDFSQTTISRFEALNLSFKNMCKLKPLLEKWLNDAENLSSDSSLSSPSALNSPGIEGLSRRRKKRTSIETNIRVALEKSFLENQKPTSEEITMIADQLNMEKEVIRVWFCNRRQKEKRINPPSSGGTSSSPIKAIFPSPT

| Sequence | binding signal (POU1 (OCT1 POU domain)) | binding signal (POU2 (OCT2 POU domain)) | binding signal [1] | binding signal [2] |
| --- | --- | --- | --- | --- |
| AAAGAAAG | 0.0679 % of ANNNNAAN 8-mers | 0.0719 % of ANNNNAAN 8-mers | 0.08 % of ANNNNAAN 8-mers | 0.0619 % of ANNNNAAN 8-mers |
| AGATAAAT | 0.0892 % of ANNNNAAN 8-mers | 0.0886 % of ANNNNAAN 8-mers | 0.0617 % of ANNNNAAN 8-mers | 0.0627 % of ANNNNAAN 8-mers |
| AAGACAAA | 0.0538 % of ANNNNAAN 8-mers | 0.0472 % of ANNNNAAN 8-mers | 0.0706 % of ANNNNAAN 8-mers | 0.0438 % of ANNNNAAN 8-mers |
| ATGAGAAA | 0.0755 % of ANNNNAAN 8-mers | 0.0765 % of ANNNNAAN 8-mers | 0.0738 % of ANNNNAAN 8-mers | 0.0792 % of ANNNNAAN 8-mers |
| ATGTCAAT | 0.0828 % of ANNNNAAN 8-mers | 0.0869 % of ANNNNAAN 8-mers | 0.0722 % of ANNNNAAN 8-mers | 0.0743 % of ANNNNAAN 8-mers |
| AGCAAAAC | 0.0481 % of ANNNNAAN 8-mers | 0.0449 % of ANNNNAAN 8-mers | 0.0792 % of ANNNNAAN 8-mers | 0.0446 % of ANNNNAAN 8-mers |
| ATGCGAAC | 0.04 % of ANNNNAAN 8-mers | 0.0357 % of ANNNNAAN 8-mers | 0.0386 % of ANNNNAAN 8-mers | 0.0347 % of ANNNNAAN 8-mers |
| ATGATAAT | 0.513 % of ANNNNAAN 8-mers | 0.582 % of ANNNNAAN 8-mers | 0.138 % of ANNNNAAN 8-mers | 0.135 % of ANNNNAAN 8-mers |
| ATCGCAAG | 0.0179 % of ANNNNAAN 8-mers | 0.0219 % of ANNNNAAN 8-mers | 0.023 % of ANNNNAAN 8-mers | 0.0206 % of ANNNNAAN 8-mers |
| AGGAGAAA | 0.0572 % of ANNNNAAN 8-mers | 0.0541 % of ANNNNAAN 8-mers | 0.0539 % of ANNNNAAN 8-mers | 0.0471 % of ANNNNAAN 8-mers |
| AAGCCAAG | 0.0271 % of ANNNNAAN 8-mers | 0.0184 % of ANNNNAAN 8-mers | 0.0168 % of ANNNNAAN 8-mers | 0.019 % of ANNNNAAN 8-mers |
| ACATCAAG | 0.024 % of ANNNNAAN 8-mers | 0.0351 % of ANNNNAAN 8-mers | 0.0265 % of ANNNNAAN 8-mers | 0.033 % of ANNNNAAN 8-mers |
| ACAACAAT | 0.0248 % of ANNNNAAN 8-mers | 0.0305 % of ANNNNAAN 8-mers | 0.023 % of ANNNNAAN 8-mers | 0.0305 % of ANNNNAAN 8-mers |
| ACTTGAAC | 0.0183 % of ANNNNAAN 8-mers | 0.0207 % of ANNNNAAN 8-mers | 0.018 % of ANNNNAAN 8-mers | 0.0314 % of ANNNNAAN 8-mers |
| AGTGCAAT | 0.0347 % of ANNNNAAN 8-mers | 0.0455 % of ANNNNAAN 8-mers | 0.0367 % of ANNNNAAN 8-mers | 0.0396 % of ANNNNAAN 8-mers |
| ATTTTAAT | 0.672 % of ANNNNAAN 8-mers | 0.679 % of ANNNNAAN 8-mers | 0.258 % of ANNNNAAN 8-mers | 0.221 % of ANNNNAAN 8-mers |
| ACACCAAT | 0.0187 % of ANNNNAAN 8-mers | 0.0173 % of ANNNNAAN 8-mers | 0.0168 % of ANNNNAAN 8-mers | 0.019 % of ANNNNAAN 8-mers |
| AGTACAAA | 0.0336 % of ANNNNAAN 8-mers | 0.0328 % of ANNNNAAN 8-mers | 0.0375 % of ANNNNAAN 8-mers | 0.0446 % of ANNNNAAN 8-mers |
| AAATAAAG | 0.156 % of ANNNNAAN 8-mers | 0.151 % of ANNNNAAN 8-mers | 0.168 % of ANNNNAAN 8-mers | 0.171 % of ANNNNAAN 8-mers |
| ATCGAAAG | 0.0294 % of ANNNNAAN 8-mers | 0.0288 % of ANNNNAAN 8-mers | 0.0379 % of ANNNNAAN 8-mers | 0.0272 % of ANNNNAAN 8-mers |
| ATCCGAAG | 0.0275 % of ANNNNAAN 8-mers | 0.0299 % of ANNNNAAN 8-mers | 0.0304 % of ANNNNAAN 8-mers | 0.0338 % of ANNNNAAN 8-mers |
| ATTTGAAG | 0.0713 % of ANNNNAAN 8-mers | 0.0604 % of ANNNNAAN 8-mers | 0.0909 % of ANNNNAAN 8-mers | 0.0545 % of ANNNNAAN 8-mers |
| ACGGAAAC | 0.0198 % of ANNNNAAN 8-mers | 0.019 % of ANNNNAAN 8-mers | 0.0289 % of ANNNNAAN 8-mers | 0.0305 % of ANNNNAAN 8-mers |
| ATCACAAA | 0.0332 % of ANNNNAAN 8-mers | 0.0374 % of ANNNNAAN 8-mers | 0.0539 % of ANNNNAAN 8-mers | 0.0438 % of ANNNNAAN 8-mers |
| AGGATAAG | 0.0496 % of ANNNNAAN 8-mers | 0.0558 % of ANNNNAAN 8-mers | 0.0523 % of ANNNNAAN 8-mers | 0.0479 % of ANNNNAAN 8-mers |
| ATTCAAAT | 1.58 % of ANNNNAAN 8-mers | 1.29 % of ANNNNAAN 8-mers | 1.57 % of ANNNNAAN 8-mers | 1.95 % of ANNNNAAN 8-mers |
| AAAAGAAG | 0.0629 % of ANNNNAAN 8-mers | 0.076 % of ANNNNAAN 8-mers | 0.0679 % of ANNNNAAN 8-mers | 0.071 % of ANNNNAAN 8-mers |
| AGGTTAAC | 0.032 % of ANNNNAAN 8-mers | 0.0293 % of ANNNNAAN 8-mers | 0.0324 % of ANNNNAAN 8-mers | 0.0338 % of ANNNNAAN 8-mers |
| AGAACAAG | 0.0221 % of ANNNNAAN 8-mers | 0.0334 % of ANNNNAAN 8-mers | 0.0219 % of ANNNNAAN 8-mers | 0.0231 % of ANNNNAAN 8-mers |
| ACACGAAG | 0.0206 % of ANNNNAAN 8-mers | 0.0196 % of ANNNNAAN 8-mers | 0.0176 % of ANNNNAAN 8-mers | 0.0157 % of ANNNNAAN 8-mers |
